Screening data from PubChem BioAssay.
Only some compounds are listed: those with a hit (about 3% of all), similar ones and a draw of the others.
TrxR1 substrate – rat thioredoxin reductase 1 substrate activity; Potency, µM (doses to about 114 µM), inactives show top-dose activity change, negative = substrate turnover; actives 0.01% (n = 390,000); purified TrxR1 substrate turnover, NADPH consumption readout; further: on the % scale 0 is the no-effect control and ±100 the full control effect; nearly all actives have a fitted effect of over 50% in size
Target sequence (O89049 whole entry, looked up): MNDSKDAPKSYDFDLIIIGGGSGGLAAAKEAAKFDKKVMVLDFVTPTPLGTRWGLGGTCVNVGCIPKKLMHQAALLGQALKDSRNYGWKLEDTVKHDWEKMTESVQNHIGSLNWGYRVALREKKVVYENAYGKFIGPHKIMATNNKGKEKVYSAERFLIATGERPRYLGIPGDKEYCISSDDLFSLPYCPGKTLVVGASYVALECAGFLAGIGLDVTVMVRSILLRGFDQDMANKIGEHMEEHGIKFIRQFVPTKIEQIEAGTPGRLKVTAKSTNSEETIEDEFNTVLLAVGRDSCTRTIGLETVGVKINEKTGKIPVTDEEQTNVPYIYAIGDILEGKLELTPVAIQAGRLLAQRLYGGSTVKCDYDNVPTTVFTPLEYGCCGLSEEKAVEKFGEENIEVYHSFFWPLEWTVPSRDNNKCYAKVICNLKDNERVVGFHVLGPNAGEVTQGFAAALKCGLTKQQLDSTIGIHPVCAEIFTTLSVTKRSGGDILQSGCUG
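Rat TrxR1, dispensed at 90 nM, was prereduced with 400 uM NADPH (final) for 5 min at ~22 deg C, then incubated with compound 15 min before 400 uM selenite. A first-read NADPH fluorescence drop versus no-compound background flagged substrates.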
TrxR1 inh – rat TrxR1 inhibition; O89049; recombinant rTrxR1, NADPH fluorescence consumption, selenite substrate; Potency, µM (titrated, usually from 114 µM), inactives show top-dose activity change, negative = inhibition, actives largely listed as inhibitors; actives 1% (n = 390,000); AID 588453; further: on the % scale 0 is the no-effect control and ±100 the full control effect; nearly all actives have a fitted effect of over 65% in size
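Rat TrxR1 (90 nM in the dispensed reagent) was pre-reduced with 400 uM NADPH for 5 min at room temperature, then incubated with compound for 15 min. After 400 uM selenite was added, NADPH fluorescence (Ex 340/Em 450 nm) was followed for 8 min.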
A549 viability – kills or reduces viability of A549 cells in Nrf2 counter-screen; Potency, µM (top dose mostly 46 µM), without a hit: at the top dose activity change, negative = cytotoxicity, actives largely listed as inhibitors; AID 504648; A549 ARE-Fluc cells, CellTiter-Fluor viability, 18-24 h; actives 0.16% (n = 390,000); further: on the % scale 0 is the no-effect control and ±100 the full control effect
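A549 ARE-Fluc cells in 5% FBS OPTI-MEM, 5000 cells/well, rested 2 h then exposed to compounds in concentration-response for 18-24 h at 37 °C. Viability by CellTiter-Fluor fluorescence (Ex 405/Em 525) after 30 min; luciferase luminescence (BugLite, 15 min, RT) read afterwards.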
Nrf2 block – blocks Nrf2 signaling; A549 ARE-Fluc reporter, luciferase luminescence, 18-24 h; Potency, µM (highest dose often 46 µM), inactives show top-dose activity change, negative = inhibition, hits mostly inhibitors; actives 2.1% (n = 360,000); AID 504444; further: on the % scale 0 is the no-effect control and ±100 the full control effect; nearly all actives have a fitted effect of over 60% in size
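Two sequential reads on A549 ARE_Fluc cells exposed to compound for 18-24 h: a CellTiter-Fluor fluorescence read for viability, then a luciferase luminescence read for Nrf2/ARE activity.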
GALK inhibitor – inhibitors of human galactokinase. P51570. Potency, µM (titrated, usually from 57.5 µM), for inactives: at the top dose activity change, negative = inhibition, actives largely listed as inhibitors. actives 0.007% (n = 270,000). Purified GALK, Kinase-Glo residual ATP luminescence; further: on the % scale 0 is the no-effect control and ±100 the full control effect
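Human GALK (5 nM) with 35 uM ATP and 100 uM galactose in 20 mM HEPES pH 8.0, 5 mM MgCl2, 60 mM NaCl, 1 mM DTT, 0.01% BSA. After 1 h at room temperature, leftover ATP was read by Kinase-Glo Plus luminescence.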
Nrf2 ARE act – activates Nrf2 signaling | AREc32 ARE-luciferase reporter (MCF7-derived line), luminescence, 24 h | Potency, µM (titrated, usually from 46.1 µM), without a hit: at the top dose activation, most hits filed as activators | actives 0.31% (n = 410,000) | AID 624171; further: % of control where 0% means no effect; nearly all actives have a fitted effect of over 65% in size
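For detection, Steady-Glo was added and plates sat 30 min at RT; before that, AREc32_Fluc cells grown overnight in OPTI-MEM/5% FBS had been treated with 23 nL compound for 24 hr at 37 deg C.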
* marks the source's active call; other numbers are inactive results; u = inconclusive; x = no result given; [ ] = remark or other dose. The call rests on the fitted dose curve; in most records, active means well fitted curve in the direction sought with a large enough effect; inconclusive means small, poorly fitted or top-dose-only effect, or another doubt; inactive means no such curve, though single readings can be large; an effect the other way counts as inactive or inconclusive. Potency means the concentration at half of the fitted maximal effect.

SMILES	TrxR1 substrate	TrxR1 inh	A549 viability	Nrf2 block	GALK inhibitor	Nrf2 ARE act
Cn1nnnc1Sc1ncnc2scc(-c3ccccc3C#N)c12	x	x	-8.4%	u	x	x
Cc1ccc(/C(C#N)=C\c2ccc(N3CCOCC3)o2)cc1	-1.6%	2.24µM*	0.6%	u	-1.4%	u
Cc1nc(NC(=O)c2ccccc2)sc1-c1csc(NCc2ccccc2)n1	-6.1%	11.8%[57.1 µM]	-15.7%	20.6µM*	0.3%	3.2%
O=c1cc(-c2ccc(OCc3ccccc3)cc2)oc2cc(OCc3ccccc3)cc(OCc3ccccc3)c12	3.9%	39.8µM*	-9.4%	3.6%	x	4.8%
O=C(Nc1c(C(=O)c2ccccc2)oc2ccccc12)c1ccc(F)cc1	48.6%	35.5%	-2.7%	u	x	0.1%
O=C(Nc1ccc2snnc2c1)Nc1cccc2ccccc12	-4.9%	-16.0%	-24.4%	16.4µM*	-1.6%	0.8%
Cc1c(Cl)cccc1NC(=O)CSc1ncc2c(n1)-c1ccccc1N(C)S2(=O)=O	10.7%[57.1 µM]	14.8%[57.1 µM]	6.4%	u	x	0.7%
COc1ccc(NC(=O)c2cccc(Oc3ccccc3)c2)cn1	-1.1%	5.5%	-12.6%	25.9µM*	-0.9%	0.0%
Cc1cccc(NC(=O)CN2C(=O)N/C(=C/c3ccc(C)o3)C2=O)c1	2.9%	39.8µM*	-9.6%	15.4%	-1.4%	11.6%
Cc1ccc(-c2ccc(/C=C3\C(=O)ON=C3c3ccccc3)o2)c([N+](=O)[O-])c1	-8.1%[57.1 µM]	11.2µM*	u	u	-8.5%	0.3%
O=C1c2oc3ccccc3c(=O)c2C(c2cccc(O)c2)N1CCCN1CCOCC1 (configuration not stated)	4.2%	44.7µM*	-0.7%	9.7%	2.5%	6.7%
CSc1nnc(NC(=O)c2nc(S(=O)(=O)Cc3ccccc3F)ncc2Cl)s1	-2.4%	39.8µM*	-13.6%	u	-0.3%	u
N#C/C(=C/c1ccc(Sc2nc3ccccc3[nH]2)o1)c1cccc(Br)c1	8.3%[57.1 µM]	17.9%[57.1 µM]	u	16.4µM*	-0.5%	6.2%
O=C(CSc1nnc(C2CCCCC2)n1Cc1ccccc1)NCc1ccco1	-2.7%	44.7µM*	1.0%	1.1%	1.6%	16.4%
CC1(c2nnc(-c3ccncc3)o2)CC(c2ccc([N+](=O)[O-])cc2)=NO1 (configuration not stated)	-8.2%	-4.9%	2.0%	11.6µM*	5.1%	-0.5%
COc1ccc(CCNC(=O)c2cc3sc(Cl)cc3n2C)cc1OC	0.3%	26.2%	-2.6%	25.9µM*	-2.0%	2.4%
Cc1cccc(NC(=O)Cn2nnc(C(=O)NCc3cccs3)c2N)c1	-3.0%	7.2%	-2.0%	6.5%	x	-0.1%
O=C(CN1CCOCC1)Nc1nc(-c2ccccc2)cs1	2.3%	1.5%	0.8%	15.6%	-2.4%	3.5%
Cc1ccc(NC(=O)C2CC(=O)N/C(=N/N=C/c3ccco3)S2)cc1 (configuration not stated)	-8.3%	-6.7%	-5.1%	-5.0%	-0.5%	u
O=S(=O)(c1ccccc1F)N1CCN(c2nc(-c3cccs3)nc3ccccc23)CC1	4.4%	24.0%	-0.4%	-7.0%	x	x
CCn1c(SCC(=O)N2CCC(C)CC2)nnc1-c1ccccc1O	4.5%[57.1 µM]	16.3%[57.1 µM]	1.0%	x	x	0.0%
CCN(CC)c1ccc(/C=N/NC(=O)c2cccc(S(=O)(=O)Nc3ccccc3OC)c2)cc1	-5.4%	3.2%	-0.2%	-20.4%	-0.3%	-0.1%
COc1ccc(OC)c(CCNC(=O)c2cc3c(-c4ccccc4F)nn(C)c3s2)c1	-9.6%	4.3%	-1.7%	20.6µM*	x	-0.3%
O=C(Nc1ccc(F)cc1)c1ccc(-n2cncn2)c([N+](=O)[O-])c1	5.3%[11.4 µM]	-5.2%[11.4 µM]	-5.8%	23.1µM*	-1.3%	3.0%
Cc1cccn2c(=O)c(C(=O)N3CCN(c4ccccc4)CC3)cnc12	3.5%[57.1 µM]	10.8%[57.1 µM]	2.3%	x	x	-0.4%
SMILES	TrxR1 substrate	TrxR1 inh	A549 viability	Nrf2 block	GALK inhibitor	Nrf2 ARE act
Fc1ccc(NCc2nnc3n2CCCCC3)cc1Cl	3.6%[57.1 µM]	21.1%[57.1 µM]	-6.4%	x	x	-0.5%
COc1ccc(S(=O)(=O)N2CCCC(C(=O)Nc3cccnc3)C2)cc1Cl (configuration not stated)	-7.3%	-33.1%	-17.7%	16.4µM*	-4.1%	3.2%
O=C(COc1ccccc1Cl)NCC1(N2CCOCC2)CCCCC1	-9.9%	-8.2%	0.1%	3.8%	x	3.2%
COc1ccccc1CNC(=O)Cc1c(C)c2cc3c(C)coc3c(C)c2oc1=O	10.3%	19.8%	-0.8%	-3.7%	x	0.1%
Cc1ccc(C(=O)c2ccccc2C(=O)OCC(=O)Nc2cccc([N+](=O)[O-])c2)cc1	-3.5%	9.6%	-13.6%	-9.6%	-0.1%	u
CC(=O)N1CCCc2cc(S(=O)(=O)N3CCCC(C(=O)NCc4ccc(C)cc4)C3)ccc21 (configuration not stated)	-1.0%	6.8%	-5.3%	5.8µM*	-2.9%	1.9%
CSc1nnc(NC(=O)c2cccc(S(=O)(=O)N3CCOCC3)c2)s1	-12.8%	-15.8%	-7.0%	14.9%	-1.6%	-0.3%
COc1cc(/C=C/c2ccnc3ccccc23)cc(OC)c1OC	-3.2%[0.0914 µM]	-2.8%	x	x	x	x
CCOc1ccc(NS(=O)(=O)c2ccc(NC(=O)c3ccccn3)cc2)cc1	-6.7%	15.9%	-11.0%	14.6µM*	x	-0.5%
O=C(/C=C/c1ccco1)N1CCCC(c2ccccc2)C1 (configuration not stated)	0.2%	31.6µM*	-2.5%	6.6%	0.1%	22.4%
CCCCn1c(CN2CCN(c3cccc(Cl)c3)CC2)nc2c1c(=O)n(C)c(=O)n2C	-5.8%	-9.4%	-21.0%	u	0.0%	0.3%
CSCCC(NC(=O)c1cccc(S(=O)(=O)N2CCOCC2)c1)c1nc2ccccc2[nH]1 (configuration not stated)	-1.9%	-1.0%	5.6%	-7.4%	x	0.0%
CCOC(=O)c1c(-c2ccc(C)o2)csc1NC(=O)CSc1ncn[nH]1	-5.0%	39.8µM*	-2.3%	x	-1.1%	16.1%
O=C(Nc1ccc(F)cc1F)c1cccc2c1C(=O)N(C1CCCCC1)C2	-5.5%	4.8%	12.8%	8.1%	x	-0.6%
CCOC(=O)c1ccc(NC(=O)c2cc3sccc3n2Cc2ccc(Cl)cc2)cc1	-1.0%	10.1%	-1.7%	u	x	-1.4%
O=C(Nc1ccccc1)c1ccccc1NS(=O)(=O)c1ccc(Cl)s1	-4.4%	-12.7%	u	18.4µM*	-5.3%	2.3%
COc1ccc(-c2noc(CSc3nc(N)c(-c4ccccc4)c(=O)[nH]3)n2)cc1OC	-1.1%	-14.8%	-0.1%	7.6%	0.3%	0.6%
Cc1ccc(OCC(=O)N/N=C/C=C/c2ccco2)cc1C	-11.8%	39.8µM*	-5.8%	10.2%	-0.9%	u
CCn1c(SCC(=O)c2cccs2)nnc1-c1cccs1	11.2%[57.1 µM]	-26.2%[57.1 µM]	0.2%	u	1.6%	22.4µM*
